# LYPLA2 inh: LYPLA2 inhibitors, primary screen, counter-screen for PME1 inhibitor project, biochemical, fluorescence polarization, FP-Rh probe ABPP; recombinant LYPLA2; inhibition, % at 5.9 µM; hit rate 0.38% among 320,000;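 active = inhibition above the screen-wide mean plus 3 SD, limit set per campaign, cut at about 26% in these data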;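 note: 0% = LYPLA2 with DMSO and 100% = wells lacking LYPLA2 enzyme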
# PME-1 inh: PME-1 inhibitors via competitive probe labeling, primary screen, biochemical, fluorescence polarization, FP-Rh probe, HTS; Protein phosphatase methylesterase 1 (Homo sapiens), Q9Y570; recombinant PME-1; inhibition, % at 5.9 µM; hit rate 0.53% among 320,000;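 active = inhibition above the campaign mean of all compounds plus 3 SD, cut at about 26% in these data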;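 note: competitive labeling of PME-1 active site by serine hydrolase directed probe; 0% = PME-1 with DMSO and 100% = wells lacking PME-1 enzyme; inhibitors block probe labeling so polarization falls and inhibition rises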
# Target sequence (Q9Y570 whole entry, looked up): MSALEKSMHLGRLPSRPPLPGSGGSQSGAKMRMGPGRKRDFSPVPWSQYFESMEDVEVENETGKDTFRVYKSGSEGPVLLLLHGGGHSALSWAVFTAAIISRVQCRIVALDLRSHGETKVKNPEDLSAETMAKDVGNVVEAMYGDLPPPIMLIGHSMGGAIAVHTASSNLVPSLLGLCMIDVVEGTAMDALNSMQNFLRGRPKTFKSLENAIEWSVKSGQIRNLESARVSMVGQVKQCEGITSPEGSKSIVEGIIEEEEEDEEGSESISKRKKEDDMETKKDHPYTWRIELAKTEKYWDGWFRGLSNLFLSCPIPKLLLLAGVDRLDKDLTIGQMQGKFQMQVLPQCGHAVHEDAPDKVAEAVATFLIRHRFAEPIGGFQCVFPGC
# PREPL inhibitor: PREPL enzyme inhibitors, primary screen, biochemical, fluorescence polarization. Prolyl endopeptidase-like (Homo sapiens), Q4J6C6. recombinant PREPL, fluorescence polarization activity-based probe. inhibition, % at 5.96 µM. hit rate 0.68% among 320,000;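 note: 0% = enzyme with DMSO and 100% = wells lacking enzyme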
# LYPLA1 inh: LYPLA1 inhibitors, primary screen, counter-screen for PME1 inhibitor project, biochemical, fluorescence polarization, FP-Rh probe ABPP; Acyl-protein thioesterase 1 (Homo sapiens), O75608; recombinant LYPLA1; inhibition, % at 5.9 µM; hit rate 0.16% among 320,000;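 active = inhibition above the mean of all tested compounds plus 3 SD, set per campaign, cut at about 14% in these data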;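 note: inhibitors block serine hydrolase probe labeling of LYPLA1 so polarization falls; 0% = enzyme with DMSO and 100% = wells lacking LYPLA1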
# Fam108B counter: mouse Fam108B serine hydrolase inhibitors, primary screen, counter-screen for RBBP9 inhibitor project, biochemical, fluorescence polarization; recombinant Fam108B, FP-Rh probe fluorescence polarization; inhibition, % at 9.51 µM; hit rate 0.33% among 300,000; AID 1947, 2009;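 active = inhibition above the screen mean inhibition plus 3 SD, computed separately per campaign, cut at about 18% in these data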;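 note: inhibitors lower polarization as less probe binds the enzyme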
# PREPL confirm: human PREPL enzyme inhibitors, confirmation, biochemical, fluorescence polarization | AID 2803, 2010 | inhibition, % at 5.96 µM | shares compounds with PREPL inhibitor | hit rate 67% among 2,000 | recombinant PREPL, fluorescence polarization activity probe;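 note: 0% = protein with DMSO and 100% = wells lacking protein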
# Active calls of the source: *; x = no result shown. Compounds with a hit are over-represented: about 1.3% of the library has one in this group of screens. Cut-off read from the data, not from the text of the source, unless noted: active = inhibition above about 43%; inactive = the rest.
SMILES,LYPLA2 inh,PME-1 inh,PREPL inhibitor,LYPLA1 inh,Fam108B counter,PREPL confirm
COc1ccc(C(=O)c2coc3ccc(O)c(CN4CCCC4)c23)cc1,1,-5,55*,-3,3,54*
Oc1ccc(C2=Nn3c(nnc3-c3ccco3)SC2)cc1O,10,-2,44*,-3,16,32
Cc1cccc(C)c1N(CC(=O)NCc1ccccc1)C(=O)c1csnn1,-3,-2,-1,1,1,x
CCOC(=O)CSc1nc2c(sc(=S)n2Cc2ccco2)c(=O)n1-c1ccccc1,-2,-2,-1,-3,-4,x
O=C(COC(=O)c1cncc(Br)c1)NCc1ccccc1,-3,-1,4,2,-3,x
CC1CCCC(NC(=O)C2COc3ccccc3O2)C1C (configuration not stated),0,-3,8,1,x,x
COc1cccc2[nH]c3c(N4CCN(Cc5ccc6c(c5)OCO6)CC4)ncnc3c12,-1,20,73*,-4,4,60*
CCN(CC)CCn1c(=N)n(CC(O)c2ccc(OC)c(OC)c2)c2ccccc21 (configuration not stated),2,-3,44*,-5,-1,43
CC(NC(=O)c1ccco1)C(=O)N1CCN(c2ccccc2)CC1 (configuration not stated),2,3,-1,5,1,x
Nc1cc(Cl)ccc1N1CCCC1,4,-6,15,1,1,x
NC(=O)c1nsc(C(=O)N(c2cccc(F)c2)C(C(=O)NC2CCCC2)c2ccco2)c1N (configuration not stated),-2,-4,-2,-4,1,x
COc1ccc(/C=C/C=N/NC(=O)COc2ccc(OC)cc2)cc1,9,-3,0,8,-2,x
O=S(=O)(c1ccc(-c2csc(=Nc3ccccc3)n2CCCN2CCOCC2)cc1)N1CCOCC1,0,4,44*,-2,2,52*
CN(Cc1ccccc1)C(=O)c1ccc(NC(=O)C2=CSCCO2)cc1,2,0,6,0,-1,x
C=CCC1NS(=O)(=O)OC(CCc2ccccc2)C1O (configuration not stated),-7,-6,4,-2,2,x
CCCn1c(C)cc(-c2csc(N)n2)c1C,5,-2,44*,3,-2,27
CN1CCc2c(sc3c2C(=O)NC(c2ccco2)N3)C1 (configuration not stated),-2,-2,0,-1,-2,x
COc1cc(/C=C2/C(=O)NN(c3cccc(C)c3)C2=O)ccc1OC(=O)c1ccco1,9,11,56*,-1,1,38
COc1ccccc1CNS(=O)(=O)c1cc(C(=O)NCC2CCCO2)c(Cl)cc1Cl (configuration not stated),x,x,19,x,x,x
NC(=O)C1CC(=O)N(c2ccc(OCc3ccc(Cl)cc3Cl)cc2)C1 (configuration not stated),-1,2,47*,6,1,43
CCOc1ccc(CCNC(=O)c2ccc3c(=O)[nH]c4c(C(=O)NC(C)C)sc(=S)n4c3c2)cc1,10,10,55*,0,11,79*
C=CCN1C=C2C(=O)C(C)(OC(=O)CCC(=O)OC)C(=O)C(Br)=C2C=C1c1ccc(OC)cc1 (configuration not stated),8,6,74*,10,5,58*
COc1cc2c(cc1NC(=S)Nc1ccccc1C)oc1ccccc12,-5,6,28,-3,5,x
CN1CCN(c2ccc(NC(=O)c3cc4ccccc4o3)cc2)CC1,-1,5,4,1,2,x
CC(C)=C1SC(N2CCOCC2)=NC1=O,0,-4,-9,-4,-2,x
SMILES,LYPLA2 inh,PME-1 inh,PREPL inhibitor,LYPLA1 inh,Fam108B counter,PREPL confirm
CCOC(=O)c1sc(N/N=C/c2cc(Br)c(O)c(OC)c2)nc1C,9,28*,44*,6,17,48*
O=C(O/N=C(\c1ccccc1)c1ccncc1)c1ccccc1Cl,-8,2,54*,-2,0,42
O=C(Nc1cccc(-n2cccn2)c1)C1CCCN(Cc2ccccc2F)C1 (configuration not stated),-2,5,7,0,-3,x
CCOc1cc(/C=N/Nc2nc(N3CCCC3)nc(N3CCCC3)n2)ccc1O,4,0,6,-1,-2,x
Cn1c(=O)[nH]c(=O)c2c1nc(CN1CCN(c3cccc(Cl)c3)CC1)n2CCN1CCOCC1,-4,-2,46*,-3,-2,42
COc1cccc(C(=O)OCC(=O)N2CCC(Cc3ccccc3)CC2)c1OC,x,x,2,x,x,x
CCCCCN=C(N)N/N=C/c1c[nH]c2ccc(OC)cc12,5,9,80*,2,2,66*
COc1cc(-c2nnc(-c3ccncc3)o2)ccc1OCc1ccccc1,15,-6,44*,3,-2,43
CCCC(=O)c1ccc(N2CCN(C(=O)c3ccccc3)CC2)c(F)c1,16,-1,-1,4,3,x
Cc1cc(C)cc(OCC(=O)N(Cc2ccccc2)C2CCS(=O)(=O)C2)c1 (configuration not stated),-5,-4,-3,-1,-1,x
COc1cc(NC(=O)CN2C(=O)NC(C)(c3ccccc3)C2=O)c(C)cc1[N+](=O)[O-] (configuration not stated),5,-1,-1,6,7,x

# Assay outcomes (PubChem)
